Assay results from PubChem BioAssay AID463173 (ICCB-Longwood Screening Facility, Harvard Medical School, 2010).
The whole screen tested about 52,000 compounds, of which about 4,300 (8.3%) were called active. Cut-off read from the data, not from the text of the source: active = survival mostly below about 52% (no sharp cut-off); inactive = mostly above about 56%. Shown is part of a subset that was picked to be rich in actives.

System: DeltatarO mutant
Assay: S. aureus survival, RN4220 and DeltatarO strains – OD600, teichoic acid synthesis inhibitors, primary screen (AID 463173)
Conditions: S. aureus RN4220 wild type/DeltatarO growth, OD600, 18 h, stronger effect = lower value, screened at 18.75 µg/mL (by protocol)

Compound | survival
Cc1cccc2nc(-c3cccnc3)c(Nc3ccc(C(C)C)cc3)n12 | 70% (inactive)
CCOC(=O)c1ccc(NC(=O)CSc2nc(C)c(Cc3ccccc3)c(=O)[nH]2)cc1 | 45% (active)
Cc1ccc(C)c(N2CCN(Cc3nnc(-c4ccccc4)o3)CC2)c1 | 91% (inactive)
COc1cc(OC)c(OC)cc1CN1CCc2nc(N3CCN(C)CC3)ncc2C1 | 84% (inactive)
COc1cccc2sc(NC(=O)c3ccc4c(c3)OCCO4)nc12 | 88% (inactive)
Cc1cc(=O)[nH]c(SC(C)C(=O)Nc2ccccc2)n1 (stereo unspecified) | 90% (inactive)
Cc1cccc(N2CCN(S(=O)(=O)c3ccc4oc(=O)c5ncn(C)c5c4c3)CC2C)c1 (stereo unspecified) | 77% (inactive)
Cc1cc(C)cc(NC(=O)c2cc(CN3CCCC3)on2)c1 | 88% (inactive)
CCN(CC)C(=O)CSc1nc2cc3c(cc2c(=O)n1CCCCCC(=O)NCc1ccc(OC)cc1)OCO3 | -1% (active)
CCCCC(=O)Nc1cccc(OCc2cc(=O)n3ccccc3n2)c1 | 87% (inactive)
COc1cccc(OCCSc2nc3ccccc3n2CC(=O)N2CCOCC2)c1 | 44% (active)
CCc1cccc(C)c1Nc1c(-c2ccc(SC)cc2)nc2sccn12 | 50% (inactive)
CCc1nnc2c(N3CCN(c4cccc(C(F)(F)F)c4)CC3)nc3ccccc3n12 | 108% (inactive)
Cc1c(C(=O)NCc2ccc(Cl)cc2)oc2ccc3c(c12)C(=O)CC(C)(C)O3 | 53% (active)
O=C(CN1C(=O)COc2ccc(S(=O)(=O)N3CCCCCC3)cc21)N1CCN(c2ccc(F)cc2)CC1 | 67% (inactive)
CC(C(=O)NCc1ccccc1)n1ccc2cc(S(=O)(=O)N3CCCC3)ccc21 (stereo unspecified) | 20% (active)
CC(CNC(=O)c1sc2ncccc2c1-n1cccc1)c1ccccc1 (stereo unspecified) | 102% (inactive)
CN(C)S(=O)(=O)c1ccc2c(c1)nnn2CCNC(=O)Nc1ccc(Br)cc1 | 83% (inactive)
Cc1ccc(-n2nc3ccc(NC(=O)Cc4ccc(Cl)cc4)cc3n2)cc1 | 79% (inactive)
CCSc1nnc2c(n1)OC(c1ccc(C)s1)Nc1ccccc1-2 (stereo unspecified) | 71% (inactive)
FC(F)(F)c1cccc(Nc2nc3nonc3nc2Nc2ccc(Cl)cc2)c1 | -16% (active)

Compound | survival
COc1ccc(Cl)cc1NC(=O)c1cc(S(=O)(=O)NC2CCCCCC2)ccc1F | 71% (inactive)
CCN1CCN(c2oc(-c3ccc(COc4ccc(OC)cc4)o3)nc2C#N)CC1 | 49% (active)
COc1ccc2c(c1)CC(NC(=O)Nc1ccc(Br)c(C)c1)CO2 (stereo unspecified) | 75% (inactive)
Cc1cc(C)cc(NC(=O)CCc2c(C)nc3c(c2C)c(=O)n(C)c(=O)n3C)c1 | 64% (inactive)
CC1=C(C(=O)Nc2cccc(C(F)(F)F)c2)C(c2ccccn2)n2ncnc2N1 (stereo unspecified) | 102% (inactive)
CCN(CC)C(=O)Cn1nnc2sc(-c3ccccc3)cc2c1=O | 56% (inactive)
CCCCN(CCCC)c1ncnc2c1cnn2-c1cccc(C)c1 | 74% (inactive)
CC1CCc2c(sc(NC(=O)COc3ccccc3C(C)(C)C)c2C#N)C1 (stereo unspecified) | 67% (inactive)
CCOC(=O)CSc1nc2sc3c(c2c(=O)n1Cc1ccccc1)CCC(C(C)(C)C)C3 (stereo unspecified) | 61% (inactive)
COc1ccc(-c2noc(-c3ccc(NCC4CCCO4)c([N+](=O)[O-])c3)n2)cc1 (stereo unspecified) | 42% (active)
CCCNC(=O)c1ccc2c(c1)nc1n2CCCCC1 | 94% (inactive)
O=C(Nc1ccc(OC(F)(F)F)cc1)C1CCN(S(=O)(=O)c2cccs2)CC1 | 21% (active)
Cc1ccc(NC(=O)CCn2cnc3onc(-c4ccc(F)cc4)c3c2=O)c(Br)c1 | 102% (inactive)
COc1ccc(N2CCN(C(=O)c3nc(-c4ccc(Cl)cc4)n4c3CCCCC4)CC2)cc1 | 81% (inactive)
CCN(CC)S(=O)(=O)c1nnc(NC(=O)COc2ccccc2F)s1 | 103% (inactive)
CC(=O)Nc1c(C(=O)Nc2ccccc2F)oc2ccccc12 | 119% (inactive)
O=C(CN1C(=O)CCn2nc(-c3ccccc3)cc21)NCc1ccccc1 | 106% (inactive)
Cc1ccc(C(=O)COC(=O)c2cc(-c3ccc(Cl)cc3)nc3ccccc23)cc1 | 136% (inactive)
CCOc1ccccc1CNC(=O)Cn1c(=O)c2cccn2c2ccc(F)cc21 | 68% (inactive)
Cc1ccccc1-c1noc(-c2ccccc2OCC(=O)Nc2cccc([N+](=O)[O-])c2)n1 | 51% (inactive)
CCN(CC)c1ccc2cc(C(=O)Nc3ccc(NC(C)=O)cc3)c(=O)oc2c1 | 94% (inactive)

Compound | survival
COc1cc(OC)cc(C(=O)Oc2c(Sc3ccccc3)c(C)nn2C(C)(C)C)c1 | 43% (active)
O=C(Nc1ccc(Br)cc1F)C1CCN(c2nc3ccccc3[nH]2)CC1 | 102% (inactive)
Cc1ccc2c(c1)NC(=O)c1cccnc1O2 | 94% (inactive)
Cc1c(C(=O)OC2CCC(C)CC2)[nH]c2c1C(=O)CC(c1ccc(N(C)C)cc1)C2 (stereo unspecified) | 68% (inactive)
CCCc1noc2c1C1=NNC(=O)C1C(C)(C)C2 (stereo unspecified) | 76% (inactive)
CC(=O)c1ccc(NC(=O)c2cccc(NC(=O)N3CCSc4ncccc43)c2)cc1 | 79% (inactive)
CCOc1ccc(NC(=O)CC2C(=O)N(c3ccccc3)C(=O)N2CCc2ccc(OC)cc2)cc1 (stereo unspecified) | 59% (inactive)
O=C(NCCn1cc(SCc2ccc(C(F)(F)F)cc2)c2ccccc21)c1ccccc1F | 36% (active)
Cc1ccccc1C(=O)Nc1nc(-c2ccc(Br)cc2)ns1 | 49% (inactive)
CCOc1ccc(CCNC(=O)c2ccc(CSCc3ccccc3C)o2)cc1OCC | 112% (inactive)
Cc1cc(Nc2ccc(Br)cc2)nc(C)n1 | 51% (inactive)
Cc1cccc(-c2nc3c4ccccc4n(CC(=O)Nc4cccc(F)c4)c(=O)n3n2)c1 | 95% (inactive)
COc1cccc(-n2cc(C(=O)NCc3cccc(Cl)c3)c3ccccc3c2=O)c1 | 58% (active)
COc1cccc(CNC(=O)CSc2nc3ccccc3nc2Cc2ccccc2)c1 | 69% (inactive)
CC1=Nc2cc(C(=O)NC3CCCC3)ccc2Sc2ccc(C)cc21 | 59% (inactive)
COc1ccccc1NC(=O)c1sc2nc(-c3cc4ccccc4oc3=O)[nH]c(=O)c2c1C | 106% (inactive)
CC1(C)CC(=O)C(C=NCCCN2CCCC2=O)=C(O)C1 | 94% (inactive)
COc1ccc(-c2cc3nc(N)cc(=O)n3[nH]2)cc1 | 148% (inactive)
O=C(CCC1N=C2c3ccccc3N=C(SCC(=O)Nc3ccc(F)cc3)N2C1=O)NCc1cccs1 (stereo unspecified) | 87% (inactive)
